# Experimental data from PubChem BioAssay (NCATS).
# Values without a mark were called inactive. Inconclusive results are not listed. A call without a number means that no potency is given here. The source made the active and inactive calls. Unless noted, calls follow the shape of the dose curve; as a rule, active = well fitted curve in the direction sought with a large enough effect; inconclusive = small, poorly fitted or top-dose-only effect, or another doubt; inactive = no such curve, though single readings can be large; an effect the other way counts as inactive or inconclusive.
# Legend:
# [1] = target: Glucocorticoid receptor (Homo sapiens) (UniProt P04150); experiment: GR-GFP Redistribution (AID 450;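 active = compounds whose dose series gives a full or clear partial fitted curve of increased nuclear translocation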; also: potency is read from the fitted curve at half-maximal effect)
# Glucocorticoid receptor (Homo sapiens), sequence (P04150 whole entry, looked up, the tested form may be a part): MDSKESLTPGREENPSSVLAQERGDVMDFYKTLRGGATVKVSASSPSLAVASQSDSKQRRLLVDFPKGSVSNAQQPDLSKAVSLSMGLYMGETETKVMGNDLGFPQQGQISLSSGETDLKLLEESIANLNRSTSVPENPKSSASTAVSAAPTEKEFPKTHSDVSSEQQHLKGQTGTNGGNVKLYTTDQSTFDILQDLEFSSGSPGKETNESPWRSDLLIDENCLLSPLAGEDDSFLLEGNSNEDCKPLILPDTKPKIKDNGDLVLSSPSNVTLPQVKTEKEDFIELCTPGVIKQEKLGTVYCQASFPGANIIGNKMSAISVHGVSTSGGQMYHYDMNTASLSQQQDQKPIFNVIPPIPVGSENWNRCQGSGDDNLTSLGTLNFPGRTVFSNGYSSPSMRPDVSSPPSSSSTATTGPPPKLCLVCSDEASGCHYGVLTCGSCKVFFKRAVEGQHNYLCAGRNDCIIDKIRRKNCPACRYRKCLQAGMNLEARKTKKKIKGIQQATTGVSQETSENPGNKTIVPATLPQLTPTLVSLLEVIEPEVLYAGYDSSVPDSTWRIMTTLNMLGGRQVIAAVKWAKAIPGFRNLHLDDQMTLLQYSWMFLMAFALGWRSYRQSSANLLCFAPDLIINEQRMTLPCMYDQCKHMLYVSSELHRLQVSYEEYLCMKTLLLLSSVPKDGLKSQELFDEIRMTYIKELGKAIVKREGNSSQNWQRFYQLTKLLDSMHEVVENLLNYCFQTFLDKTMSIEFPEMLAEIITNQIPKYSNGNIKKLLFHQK
# [2] = target: Glucocorticoid receptor (Homo sapiens) (UniProt P04150); experiment: GR-EFC Redistribution (AID 451; calls by dose curve; also: potency is read from the fitted curve at half-maximal effect); conditions: CHO-K1 GR-EFC translocation, beta-gal luminescence, 2 h
# Method in brief: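 CHO-K1 cells expressing nuclear EA and GR-ED fragments of b-gal; compounds titrated up to 46 uM final, 2 h at 37 C. GR nuclear translocation read as complemented b-gal luminescence after 1 h RT detection.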
# [3] = target: Mitogen-activated protein kinase 10 (Mus musculus) (UniProt Q61831); experiment: JNK3 AlphaScreen Assay (AID 530; active = well fitted curve in either direction with a large enough effect, not every such curve was filed as active;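 also: kinase came from lysate of stimulated human HepG2 cells; signal reports phosphorylation of biotinylated GST-cJun 1-79 at Ser73 with 10 µM ATP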)
# Method in brief: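 Pre-activated (IL-1β/TNFα) JNK3 in HepG2 lysates phosphorylates biotin-GST-cJun(1-79), 10 uM ATP; anti-phospho-cJun(Ser73) AlphaScreen read at room temperature, pH 7.6 Tris buffer. Compounds pre-incubated 15 min as titrations.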
# [4] = target: 3',5'-cyclic-AMP phosphodiesterase 4B (Homo sapiens) (UniProt Q07343); experiment: qHTS Assay for Inhibitors of PDE-IV (AID 607; active = well fitted activation curve with a large enough effect in the main read-out, with a control signal flat, not every such curve was filed as active)
# 3',5'-cyclic-AMP phosphodiesterase 4B (Homo sapiens), sequence (Q07343 whole entry, looked up): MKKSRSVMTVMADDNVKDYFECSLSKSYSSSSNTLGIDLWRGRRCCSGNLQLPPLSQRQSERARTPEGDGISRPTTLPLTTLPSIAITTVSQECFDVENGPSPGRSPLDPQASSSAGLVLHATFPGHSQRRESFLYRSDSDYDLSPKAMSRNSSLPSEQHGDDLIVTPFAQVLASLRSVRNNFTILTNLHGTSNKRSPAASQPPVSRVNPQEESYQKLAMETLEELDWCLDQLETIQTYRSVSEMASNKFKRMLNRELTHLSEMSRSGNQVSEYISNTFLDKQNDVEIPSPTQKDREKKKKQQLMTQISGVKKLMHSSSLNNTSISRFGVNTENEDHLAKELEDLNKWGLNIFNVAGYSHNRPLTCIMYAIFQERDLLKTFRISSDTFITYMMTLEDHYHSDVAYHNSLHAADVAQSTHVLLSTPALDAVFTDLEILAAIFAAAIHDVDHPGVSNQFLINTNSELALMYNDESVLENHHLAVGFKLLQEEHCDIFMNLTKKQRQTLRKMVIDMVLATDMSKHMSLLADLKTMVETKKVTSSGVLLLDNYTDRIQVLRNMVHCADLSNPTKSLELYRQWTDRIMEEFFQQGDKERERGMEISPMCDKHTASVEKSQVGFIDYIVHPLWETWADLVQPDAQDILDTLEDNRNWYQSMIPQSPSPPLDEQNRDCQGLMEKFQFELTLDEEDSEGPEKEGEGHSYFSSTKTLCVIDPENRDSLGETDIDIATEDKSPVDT
# Method in brief: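 ACTOne HEK293 cells carry a modified cAMP-gated CNG channel and express endogenous PDE4; plated 1000 cells/well, compounds up to 22.9 uM final. Membrane-potential dye fluorescence (ex 535/em 590) was read; parental cells received 10 uM forskolin + 100 uM RO 20-1724.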
# [5] = target: Cytochrome P450 2C19 (Homo sapiens) (UniProt P33261); experiment: qHTS Assay for Inhibitors and Substrates of Cytochrome P450 2C19 (AID 899); also: potency is read from the fitted curve at half-maximal effect; nearly all actives have a fitted effect of over 60% in size
# Cytochrome P450 2C19 (Homo sapiens), sequence (P33261 whole entry, looked up): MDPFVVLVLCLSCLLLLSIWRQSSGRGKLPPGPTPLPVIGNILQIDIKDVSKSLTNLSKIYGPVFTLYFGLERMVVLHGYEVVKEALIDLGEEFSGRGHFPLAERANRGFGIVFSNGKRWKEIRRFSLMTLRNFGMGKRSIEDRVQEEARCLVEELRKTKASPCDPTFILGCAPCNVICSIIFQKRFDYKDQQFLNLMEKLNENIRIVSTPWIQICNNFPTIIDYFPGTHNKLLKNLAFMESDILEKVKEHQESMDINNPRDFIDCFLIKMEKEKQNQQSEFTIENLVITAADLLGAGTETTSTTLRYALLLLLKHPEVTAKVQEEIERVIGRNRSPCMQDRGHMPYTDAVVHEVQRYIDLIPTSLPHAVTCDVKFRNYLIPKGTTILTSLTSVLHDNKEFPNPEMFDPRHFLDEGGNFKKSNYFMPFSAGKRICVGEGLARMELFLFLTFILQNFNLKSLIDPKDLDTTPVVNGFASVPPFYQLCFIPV
# Method in brief: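 5 nM human CYP2C19 with 10uM Luciferin-H EGE (at KM) in 50mM KPO4, compound preincubated 10 min at 37C, then NADPH regeneration for 60 min at 37C. Luciferin read by luminescence after detection reagent; normalized to 57uM ketoconazole as full inhibition.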
# [6] = target: ATP-dependent 6-phosphofructokinase (Trypanosoma brucei brucei) (UniProt O15648); experiment: qHTS Assay to Find Inhibitors of T. brucei phosphofructokinase: hit validation (AID 492961);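 also: luminescence reports ADP formed as PFK phosphorylates fructose-6-phosphate with ATP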
# ATP-dependent 6-phosphofructokinase (Trypanosoma brucei brucei), sequence (O15648 whole entry, looked up): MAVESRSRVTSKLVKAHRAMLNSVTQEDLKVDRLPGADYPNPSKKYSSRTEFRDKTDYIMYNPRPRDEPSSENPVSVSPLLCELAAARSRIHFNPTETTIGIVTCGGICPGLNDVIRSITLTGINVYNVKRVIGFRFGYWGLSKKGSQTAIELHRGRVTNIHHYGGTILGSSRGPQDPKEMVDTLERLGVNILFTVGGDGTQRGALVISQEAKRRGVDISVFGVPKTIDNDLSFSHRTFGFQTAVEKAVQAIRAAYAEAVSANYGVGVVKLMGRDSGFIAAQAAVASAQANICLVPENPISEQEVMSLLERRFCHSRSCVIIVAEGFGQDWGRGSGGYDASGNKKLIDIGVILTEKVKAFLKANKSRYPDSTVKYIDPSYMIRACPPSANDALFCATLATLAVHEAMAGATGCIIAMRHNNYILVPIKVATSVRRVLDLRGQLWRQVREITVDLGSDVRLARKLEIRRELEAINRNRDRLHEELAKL
# Method in brief: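 Compounds titrated; %activity normalized to 0x and 1x enzyme controls, curve-fitted. Readout: ADP-Glo luminescence after 45 min room-temperature reaction of 1.25 nM PFK, 0.1 mM ATP, 0.5 mM F6P, pH 8.0.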
# [7] = target: Ubiquitin carboxyl-terminal hydrolase 1 (Homo sapiens) (UniProt O94782); experiment: Inhibitors of USP1/UAF1: Pilot qHTS (AID 504865);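 also: rhodamine fluorescence freed from ubiquitin-rhodamine substrate followed over time; top concentration of the series differs between compounds; nearly all actives have a fitted effect of over 35% in size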
# Ubiquitin carboxyl-terminal hydrolase 1 (Homo sapiens), sequence (O94782 whole entry, looked up): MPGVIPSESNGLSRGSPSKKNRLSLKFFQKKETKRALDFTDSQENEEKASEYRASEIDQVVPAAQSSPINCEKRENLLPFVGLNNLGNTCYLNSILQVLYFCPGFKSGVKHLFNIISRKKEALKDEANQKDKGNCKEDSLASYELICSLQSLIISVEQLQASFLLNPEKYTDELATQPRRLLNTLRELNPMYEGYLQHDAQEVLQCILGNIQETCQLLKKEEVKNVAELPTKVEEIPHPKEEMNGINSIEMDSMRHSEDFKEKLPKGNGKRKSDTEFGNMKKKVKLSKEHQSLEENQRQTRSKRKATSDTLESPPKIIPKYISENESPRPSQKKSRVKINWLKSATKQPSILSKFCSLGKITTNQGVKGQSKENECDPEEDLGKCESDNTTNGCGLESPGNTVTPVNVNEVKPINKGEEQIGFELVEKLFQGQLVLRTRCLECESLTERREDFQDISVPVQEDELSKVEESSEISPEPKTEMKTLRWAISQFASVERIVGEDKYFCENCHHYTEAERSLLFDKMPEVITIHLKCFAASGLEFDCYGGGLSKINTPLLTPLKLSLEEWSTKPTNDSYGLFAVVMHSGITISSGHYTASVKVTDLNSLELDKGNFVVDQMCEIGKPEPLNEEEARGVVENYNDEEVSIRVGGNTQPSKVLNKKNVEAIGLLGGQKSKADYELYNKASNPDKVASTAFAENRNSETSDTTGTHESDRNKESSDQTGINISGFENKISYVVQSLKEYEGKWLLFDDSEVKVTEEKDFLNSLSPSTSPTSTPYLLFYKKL
# Method in brief: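 USP1/UAF1 complex (1nM) preincubated with compound 15 min at room temperature, then Ub-Rho substrate (150nM final) added. Fluorescence read kinetically at 480/540 nm, 6 reads every 60 seconds. Buffer: 50mM HEPES pH 7.8, 0.5mM EDTA, 0.1 mg/ml BSA, 1mM TCEP, 0.01% Tween-20.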
# [8] = target: DNA dC->dU-editing enzyme APOBEC-3G (Homo sapiens) (UniProt Q9HC16); experiment: qHTS for inhibitors of Vif-A3G interactions: Validation (AID 588379)
# DNA dC->dU-editing enzyme APOBEC-3G (Homo sapiens), sequence (Q9HC16 whole entry, looked up): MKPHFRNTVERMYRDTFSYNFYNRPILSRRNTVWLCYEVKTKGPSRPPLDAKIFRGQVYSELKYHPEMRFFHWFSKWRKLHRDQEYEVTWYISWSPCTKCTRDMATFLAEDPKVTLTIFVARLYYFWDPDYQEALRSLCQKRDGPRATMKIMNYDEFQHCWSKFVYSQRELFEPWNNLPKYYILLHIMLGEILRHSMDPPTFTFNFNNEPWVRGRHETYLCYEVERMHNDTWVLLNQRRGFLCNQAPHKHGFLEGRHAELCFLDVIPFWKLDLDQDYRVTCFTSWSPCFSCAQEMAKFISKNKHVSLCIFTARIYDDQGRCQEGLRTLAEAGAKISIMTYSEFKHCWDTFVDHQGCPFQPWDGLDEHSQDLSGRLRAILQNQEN
# Method in brief: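 HeLa cells stably expressing Vif and A3G-eYFP, 700 cells/well, incubated overnight at 37 deg C, then exposed to compound overnight at 37 deg C. Inhibition of Vif-mediated degradation read as increased yellow fluorescence (Ex 488/Em 500-530) by laser-scanning cytometry.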
# [9] = target: Luciferin 4-monooxygenase (Photinus pyralis) (UniProt P08659); experiment: Biochemical firefly luciferase enzyme assay for NPC (AID 624030);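 also: purified P. pyralis luciferase at 10 nM with luciferin and ATP substrate; nearly all actives have a fitted effect of over 70% in size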
# Luciferin 4-monooxygenase (Photinus pyralis), sequence (P08659 whole entry, looked up): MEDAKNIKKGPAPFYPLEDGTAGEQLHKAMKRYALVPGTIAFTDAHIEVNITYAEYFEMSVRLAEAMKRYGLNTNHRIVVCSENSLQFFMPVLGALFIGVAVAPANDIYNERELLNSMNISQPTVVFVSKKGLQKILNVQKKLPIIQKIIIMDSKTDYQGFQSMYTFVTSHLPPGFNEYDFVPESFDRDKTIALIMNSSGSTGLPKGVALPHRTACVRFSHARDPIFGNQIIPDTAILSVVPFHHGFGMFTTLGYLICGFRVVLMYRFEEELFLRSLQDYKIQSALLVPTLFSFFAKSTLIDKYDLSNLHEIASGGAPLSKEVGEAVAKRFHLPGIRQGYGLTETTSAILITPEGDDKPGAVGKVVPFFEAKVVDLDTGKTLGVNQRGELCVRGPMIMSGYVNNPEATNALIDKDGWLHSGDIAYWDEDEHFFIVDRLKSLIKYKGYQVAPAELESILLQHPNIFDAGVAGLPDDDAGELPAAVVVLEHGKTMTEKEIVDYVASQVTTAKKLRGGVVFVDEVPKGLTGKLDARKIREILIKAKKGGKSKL
# Method in brief: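 Purified P. pyralis luciferase at 10 nM in 50 mM Tris Acetate (final), luminescence read within 5 minutes of enzyme addition to compounds. Activity normalised to PTC124 versus DMSO; concentration-response curves classed by r2, magnitude and activity.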
# [10] = S16 Schwann cell viability assay (CellTiter-Glo assay) (AID 624031);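 also: cellular ATP luminescence as a viability measure; nearly all actives have a fitted effect of over 70% in size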
# Method in brief: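 Native S16 Schwann cells (rat), serum-containing medium, overnight attachment then 24 h drug exposure at 37 °C/5% CO2. CellTiter-Glo ATP signal; normalized to cell-free and vehicle wells.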
# [11] = S16 Schwann cell PMP22 intronic element firefly luciferase assay (AID 624032); also: nearly all actives have a fitted effect of over 30% in size
# Method in brief: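 Rat S16 Schwann cells stably carrying firefly luciferase driven by a PMP22 intronic element, in 10% FBS, treated 24 h at 37 C. ONE-Glo luminescence normalized to PTC124 control and DMSO (0%); curves classed by r2, magnitude and activity.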
# [12] = S16 Schwann cell PMP22 intronic element beta-lactamase assay (AID 624044; calls by dose curve; also: nearly all actives have a fitted effect of over 15% in size); conditions: S16 rat Schwann cells, PMP22 element beta-lactamase FRET, 24 h; ratio activity, negative = inhibition: at 38.3 µM (top of the series)
# Method in brief: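 Rat S16 Schwann cells with beta-Lac driven by a PMP22 intronic element, compound-treated 24 h at 37 °C. LiveBLAzer FRET B/G read: 460 nm normalized to potassium clavulanate vs DMSO; 535 nm FRET as viability; concentration-effect curves classified.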
# [13] = qHTS profiling for inhibitors of Plasmodium falciparum proliferation (AID 504749); also: nearly all actives have a fitted effect of over 60% in size; conditions: P. falciparum in erythrocytes, SYBR Green DNA, 72 h, at 28.7 µM (top of the series)
# Method in brief: (§1)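 P. falciparum-infected erythrocytes (0.3% parasitemia, 2.5% hematocrit) incubated with compound 72 h at 37 C, 5% CO2. Parasite DNA detected by SYBR Green after lysis, overnight at room temperature; normalised to 0.29 uM artemisinin and DMSO.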
# 3D7 = experiment: as above; conditions: P. falciparum in erythrocytes, SYBR Green DNA, 72 h; series mostly up to 28.7 µM
# Method in brief: as §1
# 7G8 = experiment: as above; conditions: P. falciparum in erythrocytes, SYBR Green DNA, 72 h; series mostly up to 28.7 µM
# Method in brief: as §1
# AA1029 = experiment: as above; conditions: P. falciparum in erythrocytes, SYBR Green DNA, 72 h; series mostly up to 28.7 µM
# Method in brief: as §1
# AS120 = experiment: as above; conditions: P. falciparum in erythrocytes, SYBR Green DNA, 72 h; series mostly up to 28.7 µM
# Method in brief: as §1
# ATS189 = experiment: as above; conditions: P. falciparum in erythrocytes, SYBR Green DNA, 72 h; series mostly up to 28.7 µM
# Method in brief: as §1
# ATS95 = experiment: as above; conditions: P. falciparum in erythrocytes, SYBR Green DNA, 72 h; series mostly up to 28.7 µM
# Method in brief: as §1
# C2A = experiment: as above; conditions: P. falciparum in erythrocytes, SYBR Green DNA, 72 h; series mostly up to 28.7 µM
# Method in brief: as §1
# CP185 = experiment: as above; conditions: P. falciparum in erythrocytes, SYBR Green DNA, 72 h; series mostly up to 28.7 µM
# Method in brief: as §1
# CP191 = experiment: as above; conditions: P. falciparum in erythrocytes, SYBR Green DNA, 72 h; series mostly up to 28.7 µM
# Method in brief: as §1
# CP192 = experiment: as above; conditions: P. falciparum in erythrocytes, SYBR Green DNA, 72 h; series mostly up to 28.7 µM
# Method in brief: as §1
# CP194 = experiment: as above; conditions: P. falciparum in erythrocytes, SYBR Green DNA, 72 h; series mostly up to 28.7 µM
# Method in brief: as §1
# CP201 = experiment: as above; conditions: P. falciparum in erythrocytes, SYBR Green DNA, 72 h; series mostly up to 28.7 µM
# Method in brief: as §1
# CP203 = experiment: as above; conditions: P. falciparum in erythrocytes, SYBR Green DNA, 72 h; series mostly up to 28.7 µM
# Method in brief: as §1
# CP211 = experiment: as above; conditions: P. falciparum in erythrocytes, SYBR Green DNA, 72 h; series mostly up to 28.7 µM
# Method in brief: as §1
# CP215 = experiment: as above; conditions: P. falciparum in erythrocytes, SYBR Green DNA, 72 h; series mostly up to 28.7 µM
# Method in brief: as §1
# CP217 = experiment: as above; conditions: P. falciparum in erythrocytes, SYBR Green DNA, 72 h; series mostly up to 28.7 µM
# Method in brief: as §1
# CP237 = experiment: as above; conditions: P. falciparum in erythrocytes, SYBR Green DNA, 72 h; series mostly up to 28.7 µM
# Method in brief: as §1
# CP238 = experiment: as above; conditions: P. falciparum in erythrocytes, SYBR Green DNA, 72 h; series mostly up to 28.7 µM
# Method in brief: as §1
# CP247 = experiment: as above; conditions: P. falciparum in erythrocytes, SYBR Green DNA, 72 h; series mostly up to 28.7 µM
# Method in brief: as §1
# CP250 = experiment: as above; conditions: P. falciparum in erythrocytes, SYBR Green DNA, 72 h; series mostly up to 28.7 µM
# Method in brief: as §1
# CP252 = experiment: as above; conditions: P. falciparum in erythrocytes, SYBR Green DNA, 72 h; series mostly up to 28.7 µM
# Method in brief: as §1
# CP256 = experiment: as above; conditions: P. falciparum in erythrocytes, SYBR Green DNA, 72 h; series mostly up to 28.7 µM
# Method in brief: as §1
structure (smiles),measurement,setting,value
O=C(O)[C@H]1C[C@@H](CP(=O)(O)O)CCN1,Potency,[1],> 46 µM
same,Potency,[2],> 46 µM
same,Potency,[3],inactive
same,Potency,[4],inactive
same,Potency,[5],7.94 µM (active)
same,Potency,[6],inactive
same,Potency,[7],inactive
same,outcome,[8],inactive
same,Potency,[9],inactive
same,Potency,[10],inactive
same,Potency,[11],inactive
same,Potency,[12],inactive
same,"activity, negative = inhibition",[13]; parasite line A,-7.9%
same,"activity, negative = inhibition",[13]; parasite line B,-2.91%
same,Potency,3D7,inactive
same,Potency,7G8,inactive
same,Potency,AA1029,inactive
same,Potency,AS120,inactive
same,Potency,ATS189,inactive
same,Potency,ATS95,inactive
same,Potency,C2A,inactive
same,Potency,CP185,inactive
same,Potency,CP191,inactive
same,Potency,CP192,inactive
same,Potency,CP194,inactive
same,Potency,CP201,inactive
same,Potency,CP203,inactive
same,Potency,CP211,inactive
same,Potency,CP215,inactive
same,Potency,CP217,inactive
same,Potency,CP237,inactive
same,Potency,CP238,inactive
same,Potency,CP247,inactive
same,Potency,CP250,inactive
same,Potency,CP252,inactive
same,Potency,CP256,inactive
